Assay [1] in a line: Nuclear factor erythroid 2-related factor 2/antioxidant responsive element (Nrf2/ARE) small molecule agonists: qHTS cell viability counter screen in human keratinocytes (AID 1919968; active = well fitted curve in the direction sought with a large enough effect in the repeat runs; an effect the other way counts as inactive or inconclusive; note: nearly all actives have a fitted effect of over 55% in size; note: potency is the fitted concentration of half-maximal effect). An outline of the steps: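 Measured as CellTiter-Fluor fluorescence, this readout tracks cytotoxicity in the same wells as the ARE-luciferase screen. HaCaT reporter cells (1,500/well) received compounds after a 5 h pre-incubation and were exposed for 23 h.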

Assay [2] is described as follows: Nuclear factor erythroid 2-related factor 2/antioxidant responsive element (Nrf2/ARE) small molecule agonists: luciferase reporter gene qHTS assay in human keratinocytes (AID 1919969; note: nearly all actives have a fitted effect of over 35% in size; note: potency is the fitted concentration of half-maximal effect). (A reporter such as luciferase makes a cellular process visible.)
Assay [3] concerns the target Gonadotropin-releasing hormone receptor (Homo sapiens) (UniProt P30968). The assay is described as follows: Human gonadotropin-releasing hormone receptor (GnRHR) small molecule agonists, calcium flux assay in GnRHR-HEK293 cells (AID 1920063). Note: nearly all actives have a fitted effect of over 35% in size. Summed up: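 Fluorescence kinetics (480 nm excitation, 540 nm emission; 3 min, 1 s steps) report calcium mobilisation in human GnRHR-HEK293 cells in agonist mode. Dye incubation: 1 h, 37 C.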

Assay [4] has as its target KiSS-1 receptor (Homo sapiens) (UniProt Q969F8). The assay is described as follows: Human kisspeptin (KISS1R) small molecule agonists, calcium flux assay in KISS1R-HEK293 cells (AID 1920064; active = well fitted curve in the direction sought with a large enough effect in the repeat runs; an effect the other way counts as inactive or inconclusive). Summed up:
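Measures KISS1R agonism through calcium-sensitive dye fluorescence in stably transfected HEK293 cells, read for 3 min after pin-tool compound delivery; 15-point titrations in triplicate.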
For orientation: A change in cytosolic calcium serves as a functional read-out for many receptors and channels.

Assay [5] is described as follows: G protein-coupled receptor (GPCR) small molecule agonists, calcium flux assay: HEK293 wild type cell line counter screen (AID 1920065). Summed up:
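Readout: fluorescence at 480 nm excitation/540 nm emission, sampled at 1 s intervals for 3 min. Cells had been cultured 18 h, then dye-loaded 1 h at 37 C before compound or ATP addition.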

Assay [6] is described as follows: p53 small molecule agonists, cell-based qHTS assay with human liver microsomes (AID 1963577).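 Note: p53 response element beta-lactamase reporter cells with liver microsomes plus NADPH.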 An outline of the steps: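 16 h, 37 C exposure of p53RE-bla cells to compounds with human liver microsomes and NADPH (0.5 mg/mL final each); detection via LiveBLAzer mixture, 2 h dark at room temperature.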
In general terms: qHTS replaces the single test concentration by a dilution series.

Assay [7] is described as follows: p53 small molecule agonists, cell-based qHTS assay with human liver microsomes: qHTS cell viability counter screen (AID 1963579). Note: nearly all actives have a fitted effect of over 45% in size. Summed up: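 In this multiplexed counter screen, the reporter plates were subsequently treated with CellTiter-Glo so that cell viability, reflected by luminescence, could be recorded for p53RE-bla cells dosed 16 h with compounds under microsomal activation (HLM and NADPH).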

Assay [8] can be described thus: p53 small molecule agonists, cell-based qHTS assay with rat liver microsomes: qHTS cell viability counter screen (AID 1963580). Note: nearly all actives have a fitted effect of over 45% in size. Summed up:
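p53RE-bla HCT-116 cells (4,000/well) rested 5 h at 37 C, then given Tox21 compounds in DMSO with rat liver microsomes (0.5 mg/mL final) plus NADPH (0.5 mg/mL final) for 16 h at 37 C. Viability read by CellTiter-Glo luminescence after 30 min at room temperature.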

Assay [9] can be described thus: p53 small molecule agonists, cell-based qHTS assay: qHTS cell viability counter screen (AID 1963581). Note: nearly all actives have a fitted effect of over 45% in size. Summed up:
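In the same plates used for the p53 bla reporter, HCT-116 cells given compounds for 16 h at 37 C received CellTiter-Glo; luminescence was recorded 30 min later at room temperature.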

Assay [10] concerns the target 5-hydroxytryptamine receptor 2A (Homo sapiens) (UniProt P28223). Nature of the assay: 5-hydroxytryptamine receptor 2A (HTR2A) small molecule antagonists, cell-based qHTS assay (AID 1963586). Note: nearly all actives have a fitted effect of over 45% in size. An outline of the steps:
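Antagonist-mode intracellular calcium assay: DOI (4 nM) added after 5 min compound pre-incubation at room temperature to dye-loaded HTR2A-CHO cells. Fluorescence followed for 3 min, sampled every second.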

The target is the same in assay [11]. Nature of the assay: 5-hydroxytryptamine receptor 2A (HTR2A) small molecule agonists, cell-based qHTS assay (AID 1963587). Note: nearly all actives have a fitted effect of over 30% in size. An outline of the steps:
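HTR2A-CHO cells, plated 18 h at 37 C/5% CO2, dye-loaded 1 h at 37 C; compounds in DMSO added by pin tool (agonist mode). Intracellular calcium flux read as kinetic fluorescence on FDSS over 2 min at 1 s intervals.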

Assay [12] deals with Muscarinic acetylcholine receptor M1 (Homo sapiens) (UniProt P11229). The assay is described as follows: Cholinergic receptor muscarinic 1 (CHRM1) small molecule agonists, cell-based qHTS assay (AID 1963589). Note: nearly all actives have a fitted effect of over 35% in size. An outline of the steps: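 Each compound was tested at 15 concentrations across three independent runs on dye-loaded CHO cells stably expressing human CHRM1, reading intracellular calcium fluorescence kinetically at 1 sec intervals.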
Chain of Muscarinic acetylcholine receptor M1 (Homo sapiens) (P11229 whole entry, looked up): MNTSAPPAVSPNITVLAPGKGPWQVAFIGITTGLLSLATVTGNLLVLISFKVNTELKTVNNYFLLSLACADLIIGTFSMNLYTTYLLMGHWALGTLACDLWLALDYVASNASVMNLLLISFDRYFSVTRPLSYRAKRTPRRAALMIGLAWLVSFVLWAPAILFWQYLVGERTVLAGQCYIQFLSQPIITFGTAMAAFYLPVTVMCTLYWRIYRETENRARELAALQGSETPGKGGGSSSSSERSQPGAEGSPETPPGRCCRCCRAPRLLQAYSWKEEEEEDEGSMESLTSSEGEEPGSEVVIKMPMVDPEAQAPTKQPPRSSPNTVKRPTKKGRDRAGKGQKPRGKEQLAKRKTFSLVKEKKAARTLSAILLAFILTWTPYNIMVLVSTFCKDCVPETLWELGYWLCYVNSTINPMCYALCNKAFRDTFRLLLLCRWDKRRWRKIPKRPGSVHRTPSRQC

Assay [13] is described as follows: cAMP Responsive Elements (CRE) small molecule agonists, cell-based qHTS assay (AID 1963590). Summed up:
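Cell line: CRE-bla HEK 293T; medium DMEM/10% dialyzed FBS/0.1 mM NEAA/1 mM pyruvate/25 mM HEPES; 3 h compound exposure; beta-lactamase FRET readout after 2 h substrate loading at RT.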

The target in assay [14] is Beta-2 adrenergic receptor (Homo sapiens) (UniProt P07550). Nature of the assay: Adrenergic beta2 receptor (ADRB2) small molecule antagonists, cell-based qHTS assay (AID 1963592). Note: series mostly up to about 92 µM; nearly all actives have a fitted effect of over 50% in size. An outline of the steps:
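Cells (CHO, stable ADRB2 overexpression) incubated 18-20hr at 37C; compounds added from DMSO; agonist mix (1nM isoproterenol, 100uM IBMX, 25uM Ro-20-1724) added; 0.5hr RT; d2-cAMP and anti-cAMP-cryptate added; 1hr RT; 665/615 nm read.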

In assay [15] the target is D(2) dopamine receptor (Homo sapiens) (UniProt P14416). Nature of the assay: Dopamine D2 receptor (DRD2) small molecule agonists, cell-based qHTS assay (AID 1963594). Note: nearly all actives have a fitted effect of over 35% in size. Summed up:
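HEK293 cells stably expressing DRD2 were cultured 24 h at 37 C, then given Ro20-1724 (0.1 mM final) and compounds for 10 min at room temperature. NKH477 (200nM) was then added for 30 min. cAMP was read by HTRF.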

For assay [16] the target is unchanged. The assay is described as follows: Dopamine D2 receptor (DRD2) small molecule antagonists, cell-based qHTS assay (AID 1963595; active = well fitted inhibition curve with a large enough effect in the signal ratio in the repeat runs, with a control signal flat; the % refers to the signal ratio). Summed up:
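Stable D2 receptor HEK293 line, 24 h after seeding. Compound preincubated 10 min, then quinpirole (12 nM) with forskolin analogue NKH477 (200 nM), 30 min, room temperature. Detection by time-resolved FRET of cAMP.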

Assay [17] in a line: p53 small molecule agonists, cell-based qHTS assay (AID 1963582; active = well fitted activation curve with a large enough effect in the signal ratio in the repeat runs, not every such curve was filed as active; the % refers to the signal ratio). Summed up:
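Compounds are pin-transferred in DMSO onto p53RE-bla cells and incubated 16 h at 37 C. The B/G FRET beta-lactamase substrate is then applied for 2 h at RT and fluorescence recorded.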

In assay [18] the target is Muscarinic acetylcholine receptor M1 (Homo sapiens) (UniProt P11229). Nature of the assay: Cholinergic receptor muscarinic 1 (CHRM1) small molecule antagonists, cell-based qHTS assay (AID 1963588). Note: nearly all actives have a fitted effect of over 40% in size. An outline of the steps:
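CHRM1-CHO calcium-flux assay, antagonist mode. Cells were seeded 18 h, dye-loaded 1 h at 37 C and given compound for 5 min at RT, then acetylcholine was added at 50nM. FDSS fluorescence was read 3 min; 15 concentrations, three runs.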

Assay [19] in a line: cAMP Responsive Elements (CRE) small molecule antagonists, cell-based qHTS assay (AID 1963591; active = well fitted inhibition curve with a large enough effect in the signal ratio in the repeat runs, not every such curve was filed as active; the % refers to the signal ratio). Summed up:
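Inhibition of NKH477-driven (0.25 uM final) CRE-beta-lactamase signal in HEK293T cells, 3 h compound exposure at 37 °C, detected by FRET substrate fluorescence.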

A short description of assay [20]: p53 small molecule agonists, cell-based qHTS assay with rat liver microsomes (AID 1963578). Summed up:
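With rat liver microsomes and NADPH present (0.5 mg/mL final each), p53RE-bla cells are treated with compound for 16 h at 37 C. LiveBLAzer detection mixture is then applied for 2 h at room temperature in the dark.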

Inconclusive results are not listed. Active and inactive are the calls of the source. Unless noted, calls come from the whole dose curve.

Chain of KiSS-1 receptor (Homo sapiens) (Q969F8 whole entry, looked up): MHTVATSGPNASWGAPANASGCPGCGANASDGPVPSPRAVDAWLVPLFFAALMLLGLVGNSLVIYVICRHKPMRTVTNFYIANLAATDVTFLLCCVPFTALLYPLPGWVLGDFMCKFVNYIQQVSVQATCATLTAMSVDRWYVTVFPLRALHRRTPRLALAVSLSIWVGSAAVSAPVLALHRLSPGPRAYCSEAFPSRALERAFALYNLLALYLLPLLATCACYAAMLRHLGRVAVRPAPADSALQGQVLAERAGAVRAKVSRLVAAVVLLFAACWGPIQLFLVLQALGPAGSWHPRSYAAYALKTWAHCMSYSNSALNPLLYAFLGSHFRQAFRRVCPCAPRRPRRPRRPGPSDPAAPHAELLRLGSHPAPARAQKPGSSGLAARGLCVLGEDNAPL
Chain of 5-hydroxytryptamine receptor 2A (Homo sapiens) (P28223 whole entry, looked up): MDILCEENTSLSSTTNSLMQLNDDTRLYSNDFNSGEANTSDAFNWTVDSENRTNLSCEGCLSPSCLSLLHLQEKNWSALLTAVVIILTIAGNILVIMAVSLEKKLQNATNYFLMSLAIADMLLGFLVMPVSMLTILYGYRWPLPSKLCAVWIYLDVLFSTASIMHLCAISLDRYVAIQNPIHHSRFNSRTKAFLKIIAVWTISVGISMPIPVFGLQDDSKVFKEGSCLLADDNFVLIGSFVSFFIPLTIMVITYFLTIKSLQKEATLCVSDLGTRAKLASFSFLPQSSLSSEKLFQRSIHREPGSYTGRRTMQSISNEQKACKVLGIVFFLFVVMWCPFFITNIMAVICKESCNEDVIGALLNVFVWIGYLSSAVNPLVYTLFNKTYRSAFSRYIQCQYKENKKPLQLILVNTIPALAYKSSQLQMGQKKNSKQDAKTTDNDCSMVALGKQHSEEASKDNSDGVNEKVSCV
Chain of Gonadotropin-releasing hormone receptor (Homo sapiens) (P30968 whole entry, looked up): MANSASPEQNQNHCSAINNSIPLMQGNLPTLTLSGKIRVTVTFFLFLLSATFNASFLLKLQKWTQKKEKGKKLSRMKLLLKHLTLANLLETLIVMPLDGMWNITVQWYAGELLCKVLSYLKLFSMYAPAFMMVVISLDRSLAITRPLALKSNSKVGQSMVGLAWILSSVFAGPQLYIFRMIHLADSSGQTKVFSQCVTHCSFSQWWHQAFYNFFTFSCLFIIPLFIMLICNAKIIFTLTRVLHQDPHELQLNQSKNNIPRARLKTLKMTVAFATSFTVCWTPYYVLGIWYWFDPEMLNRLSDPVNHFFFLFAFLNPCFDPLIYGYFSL
Chain of D(2) dopamine receptor (Homo sapiens) (P14416 whole entry, looked up): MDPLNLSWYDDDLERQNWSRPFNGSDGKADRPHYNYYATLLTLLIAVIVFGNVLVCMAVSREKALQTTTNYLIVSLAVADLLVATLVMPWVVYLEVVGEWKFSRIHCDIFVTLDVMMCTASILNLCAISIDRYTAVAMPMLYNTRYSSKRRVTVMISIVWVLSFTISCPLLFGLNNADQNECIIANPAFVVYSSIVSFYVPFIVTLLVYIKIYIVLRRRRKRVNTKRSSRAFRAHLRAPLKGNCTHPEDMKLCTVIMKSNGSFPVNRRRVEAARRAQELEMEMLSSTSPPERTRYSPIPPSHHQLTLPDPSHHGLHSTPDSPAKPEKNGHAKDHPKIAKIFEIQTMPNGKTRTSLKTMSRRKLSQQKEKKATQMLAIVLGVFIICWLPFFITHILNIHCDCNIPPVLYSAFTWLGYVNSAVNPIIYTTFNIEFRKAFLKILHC
Chain of Beta-2 adrenergic receptor (Homo sapiens) (P07550 whole entry, looked up): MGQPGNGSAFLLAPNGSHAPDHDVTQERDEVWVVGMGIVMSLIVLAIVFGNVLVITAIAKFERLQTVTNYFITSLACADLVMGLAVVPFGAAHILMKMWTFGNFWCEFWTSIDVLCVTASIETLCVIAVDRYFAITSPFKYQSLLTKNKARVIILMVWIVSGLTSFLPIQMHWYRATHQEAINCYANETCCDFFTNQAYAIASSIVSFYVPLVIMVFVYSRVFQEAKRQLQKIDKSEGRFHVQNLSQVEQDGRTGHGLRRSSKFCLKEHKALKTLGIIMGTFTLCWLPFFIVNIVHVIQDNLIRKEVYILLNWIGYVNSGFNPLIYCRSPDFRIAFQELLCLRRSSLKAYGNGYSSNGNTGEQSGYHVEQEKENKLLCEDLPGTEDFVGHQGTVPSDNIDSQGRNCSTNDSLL

On to `Cc1c(C)n(CCN(C)C)c2ccc(C(=O)OCCN(C)C)cc12`, for which the Potency entry in assay [1], in assay [3], in [6], in [7], in assay [8] and in assay [9] was “inactive” each time. For the same molecule, the Potency entry in assay [10], in assay [11], in [12], in assay [13], in assay [14] and in [15] was “inactive” each time. Moreover, the Potency result in assay [16] is “inactive”. In addition, in assay [2], the Potency was 29.8 µM (active). Further, the result in [4] and in assay [5] was inactive.
Consider `COc1ccc(CCN(C)CCCC(C#N)(c2cc(OC)c(OC)c(OC)c2)C(C)C)cc1OC` (stereo not drawn), for which the Potency result in assay [1], in assay [2], in [3], in [6], in [7] and in assay [8] was “inactive” throughout. Besides, the Potency entry in [9], in assay [17], in assay [12], in [13], in assay [14] and in assay [16] was “inactive” in each case. The outcome in [4] and in assay [5] was inactive.
Take `Cc1cc(Br)ccc1NC(=O)CCl`: the Potency in [1] is 30.6 µM (active); in assay [2] it was 13.7 µM (active). Further, the Potency result in assay [3], in [6], in [7], in [8], in assay [10] and in assay [11] was “inactive” each time. In addition, the Potency result in assay [12], in assay [14] and in assay [16] was “inactive” in each case. The result in [4] and in assay [5] was inactive.
Regarding `NC(=O)N(O)[C@@H]1C=C[C@H](Oc2cccc(Oc3ccc(F)cc3)c2)C1`, the Potency result in [1], in assay [3], in assay [6], in assay [7], in assay [8] and in assay [9] was “inactive” each time. Moreover, the Potency result in assay [10], in assay [11], in assay [18], in assay [12], in assay [14] and in [16] was “inactive” each time. Further, the Potency in assay [2] is 61.1 µM (active). Besides, the result in [4] and in [5] was inactive.
As for `Cc1ccc(Cl)c(OCC(O)CNC(C)(C)C)c1` (stereo not drawn), the Potency entry in [1], in assay [2], in assay [3], in assay [6], in assay [7] and in assay [17] was “inactive” each time. Further, the Potency entry in assay [11], in [18], in assay [12], in [15] and in assay [16] was “inactive” each time. In addition, the result in assay [4] and in assay [5] was inactive.
`CC(C)NCC(O)c1ccc2ccccc2c1` (stereo not drawn): the Potency result in assay [1], in assay [2], in [3], in assay [6], in assay [7] and in [9] was “inactive” each time. Moreover, the Potency entry in [17], in assay [10], in [18], in assay [12], in assay [19] and in assay [16] was “inactive” each time. The result in [4] and in assay [5] was inactive.
`CC(C)C(=O)OCC(C)(C)C(O)C(C)C` (stereo not drawn): the Potency entry in assay [1], in [2], in [3], in assay [6], in assay [7] and in [8] was “inactive” each time. Also, the Potency result in assay [9], in [11], in assay [12], in assay [13], in assay [19] and in assay [14] was “inactive” in each case. In addition, the Potency result in [15] and in [16] was “inactive” throughout. The result in assay [4] and in [5] was inactive.
Consider `NC(=O)C1(N2CCCCC2)CCN(CCCC(=O)c2ccc(F)cc2)CC1`, for which the Potency entry in [1], in [2], in assay [3], in [20], in [7] and in [8] was “inactive” in each case. For the same molecule, the Potency entry in [9], in [17], in assay [11], in assay [18], in [12] and in assay [13] was “inactive” in each case. Also, the Potency result in [19], in [14] and in assay [15] was “inactive” in each case. For the same molecule, the outcome in assay [4] and in assay [5] was inactive.

Values taken from PubChem BioAssay (Tox21).
